Compound activity deposited in PubChem BioAssay by National Center for Advancing Translational Sciences (NCATS).
Most compounds without a hit are left out; they make up all but 4.7% or so of the library.
D1 potentiator – human D1 dopamine receptor positive modulation; 0.036% of 360,000 active; HEK293 TREx D1 cells, calcium flux, dopamine EC20 potentiation; potentiation, % at 10 µM; P21728; in the data active = potentiation above about 30%
Target sequence (P21728 whole entry, looked up): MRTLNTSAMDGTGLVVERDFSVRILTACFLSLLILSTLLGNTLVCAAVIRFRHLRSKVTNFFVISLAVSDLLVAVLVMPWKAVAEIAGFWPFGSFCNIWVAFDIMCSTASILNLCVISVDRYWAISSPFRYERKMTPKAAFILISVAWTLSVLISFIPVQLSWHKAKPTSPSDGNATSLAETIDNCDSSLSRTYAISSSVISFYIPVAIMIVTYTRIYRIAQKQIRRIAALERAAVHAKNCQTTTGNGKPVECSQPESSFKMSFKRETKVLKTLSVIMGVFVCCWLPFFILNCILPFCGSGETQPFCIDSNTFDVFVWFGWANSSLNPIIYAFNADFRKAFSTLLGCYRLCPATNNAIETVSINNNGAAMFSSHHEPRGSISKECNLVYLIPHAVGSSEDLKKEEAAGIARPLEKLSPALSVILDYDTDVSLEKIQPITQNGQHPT
D1 antag – antagonists of human D1 dopamine receptor. AID 504652. activity change, negative = inhibition, % at 10 µM. 3.2% of 360,000 active. P21728. HEK293 TREx D1 cells, calcium flux, dopamine EC80; hits give low values; in the data active = activity change below about -30%
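Compound effects on dopamine-evoked calcium signalling were measured in tetracycline-induced HEK293 Trex D1 cells. Dopamine at EC80 followed a 180 s compound pre-read, and fluorescence was tracked kinetically for 180 s more.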
D1 ag – activates the human D1 dopamine receptor. HEK293 T-REx D1 cells, calcium flux, agonist mode. activation, % at 2 µM. 1% of 360,000 active. AID 504660
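Tetracycline-induced HEK293 TREx D1 cells, force-coupled to calcium signalling, were dye-loaded with a no-wash calcium kit. Compound was pin-added after a 10 s baseline. Fluorescence was read kinetically at 1 cycle/s for 180 s, with calcium rises flagged as agonism.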
TRHR enhancer – allosteric enhancers of human TRH receptor; 0.66% of 360,000 active; AID 493056; enhancement, % at 2 µM; TRHR cells, fluo-8 calcium fluorescence, EC20 TRH enhancement; in the data active = enhancement above about 30%
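Enhancer read-out: after compound pinning and an initial kinetic agonist-mode read, an EC20 of TRH (10 nM final) was injected and fluo-8 calcium signal (Ex 480/Em 530) followed at 1 s/cycle for 100 cycles in TRHR-expressing cells.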
TRHR ag – activates the human TRH receptor; activation, % at 2 µM; TRHR cells, calcium flux fluo-8, FDSS agonist mode; P34981; 0.18% of 360,000 active
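TRHR-expressing cells, plated overnight in medium with 10% serum, were loaded with fluo-8 calcium dye at room temperature. After a 10 s baseline, library compound was pin-added and calcium release was recorded kinetically (ex 480/em 530) as agonist response.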
Hits are given with their value; 0 = inactive; - = no result given; ! = repeats disagree. Cut-off read from the data, not from the text of the source, unless noted: active = activation above about 30%; inactive = the rest.

SMILES	D1 potentiator	D1 antag	D1 ag	TRHR enhancer	TRHR ag
Cc1ccc(NC(=O)c2c(C)oc3c2C2=NCCN2C=N3)cc1F	0	0	0	0	0
CCCCCCCN1CCN=C1N(C)C	0	-35	0	0	0
N#CN1CCC(NC(=O)c2cccc(C(F)(F)F)c2)CC1	0	0	0	0	0
O=C(CCSc1nnc2ccc3ccccc3n12)Nc1ccc(F)cc1	0	0	0	0	0
COc1ccc(-c2nc(NC(=O)Cn3ccc(C(F)(F)F)n3)sc2C)cc1	0	-40	0	0	0
CCOc1ccc(/C=C/c2nc(C#N)c(N3CCCCC3)o2)cc1	0	0	0	0	0
Oc1ccccc1-c1nc2cnccn2c1Nc1ccc(Cl)cc1	0	0	0	0	0
COc1ccc(OC)c(NC(=O)CCc2c(C)nc3c(c(C)nn3C(C)(C)C)c2C)c1	0	-42	0	0	0
CCOc1ccc(NS(=O)(=O)c2ccc(C(=O)N3CCCCCC3)cc2)cc1	0	0	59	0	0
O=C(NC1CC(=O)N(c2ccc(Cl)cc2)C1)c1ccc(S(=O)(=O)N2CCCC2)cc1 (configuration not stated)	0	-	0	0	0
Cc1nc2ccn(Cc3cccnc3)c(=O)c2cc1C(=O)N1CCN(c2ccccc2)CC1	0	0	0	0	0
CCc1nn2c(=O)cc(COC(=O)c3ccccc3NC(=O)c3cccs3)nc2s1	0	0	0	0	0
O=C(Nc1cccc(F)c1)c1sc(Cl)nc1-c1ccccc1	0	-36	0	0	0
Cc1cccc(CN2CCC(C(=O)Nc3cccc(-c4cccc(F)c4)c3)CC2)n1	0	0	0	0	0
O=C(Nc1ccc2c(c1)C(=O)NC2=O)c1cc(Cl)ccc1Cl	0	-31	0	0	0
Cc1ccc2nc(-c3ccco3)c(Nc3ccc4c(c3)OCCO4)n2c1	0	0	0	0	0
COc1ccc(-c2nnc(SCCOc3ccccc3C)o2)cc1OC	0	0	0	0	0
CN(C)C(CNC(=O)c1ccc(NS(=O)(=O)c2ccc(F)cc2)cc1)c1ccco1 (configuration not stated)	0	0	0	0	0
COc1ccc(-n2nc3c(c2NC(=O)COc2ccccc2F)CS(=O)(=O)C3)cc1	0	-38	0	0	0
O=C(C/C(=N/O)c1ccccc1O)C(F)F	0	-32	0	0	0
COc1ccc(C)cc1Nc1n[n+](-c2ccccc2)c(-c2ccc(N(C)C)cc2)s1	0	-56.8	0	0	0
Cc1ccc(-n2c(=O)c3c(c4cc(C)ccc4n3C)n(CC(=O)Nc3ccc(F)cc3)c2=O)cc1	0	0	0	0	0
COc1ccc(C2(c3ccc(OC)cc3)NC(=O)N(CC(=O)Nc3ccccc3C)C2=O)cc1	0	0	0	35.6	0
COCc1cc(CN2CCCC(C(=O)Nc3ccc(-c4ccco4)cc3)C2)ccc1OC (configuration not stated)	0	-30.1	0	0	0
CCc1ccc(CNC(=O)c2cc3n(n2)CCCN(Cc2ccccc2)C3=O)cc1	0	-47	66	0	0
SMILES	D1 potentiator	D1 antag	D1 ag	TRHR enhancer	TRHR ag
O=C(c1ccco1)N1CCN(c2nc(-c3ccc(F)cc3)cs2)CC1	0	-41.7	0	0	0
O=C(Nc1nnc(-c2ccc3c(c2)CCCC3)o1)c1ccc(Cl)cc1Cl	0	0	36	0	0
CCN1CCC(N(Cc2ccc3c(c2)OCO3)C(=O)Nc2cc(Cl)ccc2C(=O)OC)CC1	0	0	48.7	0	0
CC(NCc1ccc(S(N)(=O)=O)cc1)C(=O)Nc1cc([N+](=O)[O-])ccc1Cl (configuration not stated)	0	0	0	0	0
CCOC(=O)Cn1c(=O)n(C2CCCCC2)c2nc(-c3ccc(OCC)cc3)nc(C(N)=O)c21	0	0	0	0	0
Clc1ccc(OCCCN2CCCCC2)c(Br)c1	0	-62	0	0	0
N#Cc1c(C(F)(F)F)cc(-c2cccs2)nc1SCC(=O)Nc1cccc(C(F)(F)F)c1	0	0	68	0	0
CCOc1ccc(NS(=O)(=O)c2ccc3c4c(cccc24)C(=O)N3)cc1	0	0	0	0	0
Cc1ccc(-c2noc(CCC(=O)NCC3CCN(Cc4cccc(C)c4)CC3)n2)cc1	0	0	51	0	0
CCN(C(=O)c1cc2c(=O)n(CC)c3ccccc3c2s1)c1cccc(C(F)(F)F)c1	0	0	0	0	0
CCCCC(CC)CNC(=O)c1ccc(Cn2c(=O)[nH]c3cc(OC)c(OC)cc3c2=O)cc1 (configuration not stated)	0	0	0	0	0
Cc1csc2ncnc(N3CCN(C(=S)Nc4ccc(F)cc4F)CC3)c12	0	-35.9	0	0	0
CCN(c1ccccc1)S(=O)(=O)c1cccc(C(=O)NCc2cccnc2)c1	0	0	0	0	0
CCN(CC)c1ccc2cc(-c3nnc(-c4cccc(Cl)c4)o3)c(=O)oc2c1	38.5	0	415.5	0	171.1
COc1ccccc1N1CCN(C(=O)C2CCCN(S(=O)(=O)c3ccc4c(c3)oc(=O)n4C)C2)CC1 (configuration not stated)	0	0	0	0	0
COc1cccc(OC(=O)c2cc3ccccc3oc2=O)c1	0	-30	0	0	0
COC(=O)CCSc1cc([N+](=O)[O-])cc2c1c(C1OCCO1)nn2-c1ccccc1	0	-36	0	0	0
CCS(=O)(=O)N1CCc2cc(C(=O)Nc3ccc(OC)cc3OC)ccc21	0	0	0	0	0
CCN1Cc2cccc(C(=O)Nc3ccc(F)cc3)c2C1=O	0	0	0	0	0
CCOC(=O)c1ccccc1-n1c(C)cc(C2N=C(N)Nc3nc4ccccc4n32)c1C (configuration not stated)	0	-35.6	0	0	0
O=C(NNC(=O)c1ccc(NC(=O)c2ccccc2)cc1)Nc1ccccc1	0	0	0	0	0
Cc1cccc(OCCCC(=O)Nc2ccc(N(C)C)cc2)c1	0	0	0	0	0
Clc1ccc(/C=N/Nc2ccccn2)cc1	0	-31	0	0	0
O=C1c2ccccc2NC(c2ccc(-c3ccccc3F)o2)N1O (configuration not stated)	0	-	0	36	0
CCOC(=O)N1CCC(Nc2c(NCCCN3CCN(C4CCCCC4)CC3)c(=O)c2=O)CC1	0	-43	0	0	0
COC(=O)[C@@]12CCCN1[C@H](c1ccc(-c3ccc(F)cc3)cc1)[C@H]1C(=O)N(C)C(=O)[C@H]12	0	-44.2	0	0	0
Cc1cc(C(=O)CSc2n[nH]c(N)n2)c(C)n1-c1ccc2c(c1)OCO2	0	-40	0	0	0
